# According to ChEMBL document CHEMBL5606460, “ASAP - DENV-2 NS2B-NS3 protease fluorescence single point” (2024):
# Out of some 2,000 compounds screened, about 110 (5.5%) showed an effect of 50% or more. This is one part of a sample in which strong results are shown more often than they occur.
# Molecular target: Genome polyprotein (dengue virus type 2) (UniProt P29990)
# [1] = Thailand/16681/1984, Concentration 25.0 uM, Number of replicates 1.0
compound,measurement,setting,value
Cc1cc(CO)c2cccc(CC(=O)NC[C@H](C)O)c2n1,inhibition,"Thailand/16681/1984, Concentration 99.9 uM, Number of replicates 2.0, Standard deviation 0.37872079112567497 %",-9.3%
Cc1cc(CO)c2cccc(Cc3cccc(C(=O)Nc4ccc(C(=O)O)o4)c3)c2n1,inhibition,"Thailand/16681/1984, Concentration 49.95 uM, Number of replicates 2.0, Standard deviation 0.4498774840540114 %",35.3%
same,inhibition,"Thailand/16681/1984, Concentration 99.9 uM, Number of replicates 2.0, Standard deviation 0.6611646932609445 %",80.5%
Cc1cc(CO)c2cccc(Cc3ccccc3C(=O)Nc3ccc(C(=O)O)o3)c2n1,inhibition,"Thailand/16681/1984, Concentration 49.95 uM, Number of replicates 2.0, Standard deviation 1.5990008562851066 %",16.8%
same,inhibition,"Thailand/16681/1984, Concentration 99.9 uM, Number of replicates 2.0, Standard deviation 2.1056511568076566 %",34.4%
Cc1cc(CO)c2cccc(Nc3ccc(C(=O)O)o3)c2n1,inhibition,"Thailand/16681/1984, Concentration 49.95 uM, Number of replicates 2.0, Standard deviation 2.0261345521834873 %",10.8%
same,inhibition,"Thailand/16681/1984, Concentration 99.9 uM, Number of replicates 2.0, Standard deviation 1.7612979174821286 %",14%
Cc1cc(CO)c2cccc(CC(=O)Nc3ccc(C(=O)O)o3)c2n1,inhibition,"Thailand/16681/1984, Concentration 49.95 uM, Number of replicates 2.0, Standard deviation 0.6719381020899052 %",88.9%
same,inhibition,"Thailand/16681/1984, Concentration 99.9 uM, Number of replicates 2.0, Standard deviation 0.0646782165500299 %",94%
Cc1cc(CO)c2cccc(Cc3cccc(C(=O)N[C@@H](C)C(N)=O)c3)c2n1,inhibition,"Thailand/16681/1984, Concentration 49.95 uM, Number of replicates 2.0, Standard deviation 0.7962665847500093 %",6.57%
same,inhibition,"Thailand/16681/1984, Concentration 99.9 uM, Number of replicates 2.0, Standard deviation 0.21200201975767785 %",24.1%
O=Cc1ccc(N2CCC(C(=O)Nc3ccccc3Oc3ccccc3)CC2)cc1,inhibition,[1],14.2%
c1ccc2c([C@H]3CCN(Cc4ccon4)C3)c[nH]c2c1,inhibition,"Thailand/16681/1984, Concentration 49.5 uM, Number of replicates 2.0, Standard deviation 1.9476178393933903 %",-2.85%
same,inhibition,"Thailand/16681/1984, Concentration 99.01 uM, Number of replicates 2.0, Standard deviation 2.5164078728535832 %",-2.25%
same,inhibition,"Thailand/16681/1984, Concentration 198.0 uM, Number of replicates 2.0, Standard deviation 2.4110409873352823 %",-1.68%
O=Cc1ccc(N2CCC(C(=O)N3CCN(CCOc4ccccc4)CC3)CC2)cc1,inhibition,[1],11.7%
CC(C)Nc1nc2ccc(C(=O)NCc3cnn(C)c3)cc2[nH]1,inhibition,"Thailand/16681/1984, Concentration 49.5 uM, Number of replicates 2.0, Standard deviation 2.4534347281334856 %",-3.32%
same,inhibition,"Thailand/16681/1984, Concentration 99.01 uM, Number of replicates 2.0, Standard deviation 2.252490861313308 %",-2.73%
same,inhibition,"Thailand/16681/1984, Concentration 198.0 uM, Number of replicates 2.0, Standard deviation 1.9859869815785558 %",-2.52%
NCc1ccc(C[C@H](NC(=O)c2ccccc2)C(=O)Nc2cccc(C(N)=O)c2)cc1,inhibition,"Thailand/16681/1984, Concentration 49.5 uM, Number of replicates 2.0, Standard deviation 0.2094720287352659 %",-3.21%
same,inhibition,"Thailand/16681/1984, Concentration 99.01 uM, Number of replicates 2.0, Standard deviation 1.2712236353041253 %",-1.98%
same,inhibition,"Thailand/16681/1984, Concentration 198.0 uM, Number of replicates 2.0, Standard deviation 0.9103772804850719 %",-0.193%
N=C(N)NCCC[C@H](NC(=O)[C@H](Cc1ccc(CN)cc1)NC(=O)c1ccccc1)B(O)O,inhibition,"Thailand/16681/1984, Concentration 25.0 uM, Number of replicates 3.0, Standard deviation 0.03506963405710981 %",99.2%
same,inhibition,"Thailand/16681/1984, Concentration 49.5 uM, Number of replicates 2.0, Standard deviation 0.000841588271065532 %",99.2%
same,inhibition,"Thailand/16681/1984, Concentration 49.5 uM, Number of replicates 2.0, Standard deviation 0.023586050776272474 %",99.1%
same,inhibition,"Thailand/16681/1984, Concentration 49.5 uM, Number of replicates 2.0, Standard deviation 0.03248746518177329 %",99.4%
same,inhibition,"Thailand/16681/1984, Concentration 49.5 uM, Number of replicates 2.0, Standard deviation 0.05596562002585788 %",99.3%
same,inhibition,"Thailand/16681/1984, Concentration 49.5 uM, Number of replicates 2.0, Standard deviation 0.06712205941408557 %",99.5%
same,inhibition,"Thailand/16681/1984, Concentration 49.5 uM, Number of replicates 2.0, Standard deviation 0.09040060678362256 %",99.2%
same,inhibition,"Thailand/16681/1984, Concentration 49.5 uM, Number of replicates 2.0, Standard deviation 0.09520737056259301 %",99.3%
same,inhibition,"Thailand/16681/1984, Concentration 49.95 uM, Number of replicates 2.0, Standard deviation 0.47465039008435067 %",97.5%
same,inhibition,"Thailand/16681/1984, Concentration 99.01 uM, Number of replicates 2.0, Standard deviation 0.0013325147625204256 %",99.6%
same,inhibition,"Thailand/16681/1984, Concentration 99.01 uM, Number of replicates 2.0, Standard deviation 0.024875407165917744 %",99.7%
same,inhibition,"Thailand/16681/1984, Concentration 99.01 uM, Number of replicates 2.0, Standard deviation 0.05930499912707304 %",99.8%
same,inhibition,"Thailand/16681/1984, Concentration 99.01 uM, Number of replicates 2.0, Standard deviation 0.0639876825840274 %",99.6%
same,inhibition,"Thailand/16681/1984, Concentration 99.01 uM, Number of replicates 2.0, Standard deviation 0.06968458780354793 %",99.8%
same,inhibition,"Thailand/16681/1984, Concentration 99.01 uM, Number of replicates 2.0, Standard deviation 0.07464240588758142 %",99.5%
same,inhibition,"Thailand/16681/1984, Concentration 99.01 uM, Number of replicates 2.0, Standard deviation 0.12292583554166162 %",99.6%
same,inhibition,"Thailand/16681/1984, Concentration 99.9 uM, Number of replicates 2.0, Standard deviation 0.4080138623651106 %",98.7%
same,inhibition,"Thailand/16681/1984, Concentration 198.0 uM, Number of replicates 2.0, Standard deviation 0.0010358009490037316 %",99.7%
same,inhibition,"Thailand/16681/1984, Concentration 198.0 uM, Number of replicates 2.0, Standard deviation 0.007655216388730705 %",99.8%
same,inhibition,"Thailand/16681/1984, Concentration 198.0 uM, Number of replicates 2.0, Standard deviation 0.011571838727151066 %",99.8%
same,inhibition,"Thailand/16681/1984, Concentration 198.0 uM, Number of replicates 2.0, Standard deviation 0.02492935513201169 %",99.9%
same,inhibition,"Thailand/16681/1984, Concentration 198.0 uM, Number of replicates 2.0, Standard deviation 0.05517797972088629 %",99.9%
same,inhibition,"Thailand/16681/1984, Concentration 198.0 uM, Number of replicates 2.0, Standard deviation 0.06791509451566656 %",99.8%
same,inhibition,"Thailand/16681/1984, Concentration 198.0 uM, Number of replicates 2.0, Standard deviation 0.07632018763310308 %",99.6%
N#Cc1ccc(C[C@H](NC(=O)c2ccccc2)C(=O)NCCCCNC(=N)N)cc1,inhibition,"Thailand/16681/1984, Concentration 49.5 uM, Number of replicates 2.0, Standard deviation 0.6326801671633419 %",-5.12%
same,inhibition,"Thailand/16681/1984, Concentration 99.01 uM, Number of replicates 2.0, Standard deviation 1.2914777248245206 %",-4.14%
same,inhibition,"Thailand/16681/1984, Concentration 198.0 uM, Number of replicates 2.0, Standard deviation 0.45252363179091937 %",-1.98%
O=Cc1ccc(N2CCC(C(=O)N3CCN(c4ccnc5cc(Cl)ccc45)CC3)CC2)cc1,inhibition,[1],1.86%
CC(C)CC(=O)N1CCC(NC(=O)C2CCN(c3ccc(C=O)cc3)CC2)CC1,inhibition,[1],14.2%
